RE007 growth inh: less growth of the S. pombe RE007 Vpr strain | S. pombe RE007 Vpr strain, BacTiter-Glo ATP luminescence, 24 h | AID 651644 | Potency, µM (doses to about 92.2 µM), most hits filed as inhibitors | 0.21% of 360,000 active; active means well fitted falling curve with a large enough effect; inconclusive means small, poorly fitted or top-dose-only effect; inactive means no such curve, though single readings can be large or run the other way; further: nearly all actives have a fitted effect of over 50% in size
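Fission yeast RE007 carrying one integrated HIV-1 vpr copy, seeded at OD 0.01 in PMG+AL medium with 23 nL pinned compound. Grown 24 h at 30 degrees; viability read by BacTiter-Glo luminescence after 5 min.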
TbPYK inhibitor: blocks Trypanosoma brucei pyruvate kinase. Q57TT1. TbPYK enzyme, Kinase-Glo Plus ATP luminescence, 45 min. Potency, µM (doses to about 76.8 µM), hits mostly inhibitors. 0.12% of 410,000 active; further: nearly all actives have a fitted effect of over 50% in size
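Activity of T. brucei pyruvate kinase was followed by Kinase-Glo Plus luminescence after the enzyme reacted 45 min at room temperature with 130 uM ADP (final) and substrate. Test compounds were added before ADP at multiple concentrations.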
FBPA Giardia inh: Giardia lamblia aldolase inhibition | Potency, µM (titrated, usually from 59.6 µM), actives largely listed as inhibitors | 0.71% of 290,000 active | purified Giardia FBPA | A8B2U2; further: nearly all actives have a fitted effect of over 55% in size
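Giardia FBPA (40 nM reagent) was preincubated 10 min at RT with compound (up to 57.5 uM final), then substrate plus GAPDH/TPI/NAD/arsenate coupling system with diaphorase/resazurin was added; resorufin fluorescence (525/598 nm) was read after 20 min.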
LmPK inh: LmPK (Leishmania mexicana) enzyme inhibition. Q27686. purified LmPK, Kinase-Glo ATP luminescence, 1 h. Potency, µM (doses to about 57.5 µM), actives largely listed as inhibitors. 0.37% of 290,000 active. AID 1721
Target sequence (Q27686 whole entry, looked up): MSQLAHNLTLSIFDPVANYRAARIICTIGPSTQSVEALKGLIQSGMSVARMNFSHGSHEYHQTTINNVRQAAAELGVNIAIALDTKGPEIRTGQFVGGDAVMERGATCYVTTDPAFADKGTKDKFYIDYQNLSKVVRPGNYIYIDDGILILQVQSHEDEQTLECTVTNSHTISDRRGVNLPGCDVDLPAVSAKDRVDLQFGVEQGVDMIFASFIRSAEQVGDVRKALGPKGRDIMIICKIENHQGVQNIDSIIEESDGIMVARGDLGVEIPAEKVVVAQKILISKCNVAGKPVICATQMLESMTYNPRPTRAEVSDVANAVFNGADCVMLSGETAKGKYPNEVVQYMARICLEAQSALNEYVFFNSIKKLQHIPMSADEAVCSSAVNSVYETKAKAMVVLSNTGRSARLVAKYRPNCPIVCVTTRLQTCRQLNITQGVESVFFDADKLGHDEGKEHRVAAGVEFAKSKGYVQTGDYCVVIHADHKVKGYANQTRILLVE
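Screened at intermediate enzyme activity to detect both inhibitors and activators: LmPK at 0.1 nM, with a 0.5 nM enzyme column as activation reference. PEP 0.5 mM, ADP 0.1 mM; ATP detected by luminescence after 1 h.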
Shiga inhibitor: Shiga toxin inhibition. Vero cells, Shiga toxin protein synthesis inhibition reporter. inhibition, % at 38.7 µM. 9.2% of 290,000 active; in the data active means inhibition mostly above about 28%, no sharp cut-off; inactive means mostly below about 43%
Cycloheximide cs: affects cycloheximide protein synthesis inhibition readout, counter-screen. cell reporter, cycloheximide protein synthesis inhibition counterscreen. max response, %. 12% of 300,000 active; in the data active means max response mostly above about 13%, no sharp cut-off; inactive means mostly below about 14%; further: read at 38.3 µM for the half of the compounds with a filed dose
A number is an active result; 0 = inactive; ? = inconclusive; - = not tested or not shown; [ ] = dose if it differs, or a comment. The sample as a whole holds a higher share of hits than the screen did. Unless noted, the call rests on the fitted dose curve; in most records, active means well fitted curve in the direction sought with a large enough effect; inconclusive means small, poorly fitted or top-dose-only effect, or another doubt; inactive means no such curve, though single readings can be large; an effect the other way counts as inactive or inconclusive.

SMILES	RE007 growth inh	TbPYK inhibitor	FBPA Giardia inh	LmPK inh	Shiga inhibitor	Cycloheximide cs
CC(C)COn1c(=S)[nH]c2ccccc2c1=O	0	0	0	0	55	27
COc1ccc(/C=C2\CCC(C3CCCC3)C2=O)cc1OC (stereo not drawn)	0	0	0	0	49	36
Nc1nccc(/C=C/c2ccc(Cl)cc2)n1	0	0	0	0	72	44
Cn1cc(Br)c(C(=O)NC2C3CC4CC(C3)CC2C4)n1 (stereo not drawn)	0[3.69 µM]	-	0	0	0	0
COc1ccc(Nc2c(-c3ccco3)nc3ccc(C)cn23)cc1	0	0	0	0	0	31
Cc1ccc2nc(-c3ccc(Cl)c(NC(=O)COc4ccc([N+](=O)[O-])cc4)c3)oc2c1	-	0	-	-	-	-
O=C(NCCCN1CCN(c2ccccc2F)CC1)c1ccc2nc(CCc3ccccc3)oc2c1	-	0	-	-	-	-
CCOC(=O)CC1(NC(=O)C2CCC(=O)N(CCc3ccc(OC)cc3)C2)CCCCC1 (stereo not drawn)	0	0	0	0	0	29
CCCCn1nnc(N(C(=O)c2cccs2)C(=O)c2cccs2)n1	0	0	0	0	85.6	37.0
O=C(c1ccc(N2C(=O)C3C4c5ccccc5C(c5ccccc54)C3C2=O)cc1)N1CCOCC1 (stereo not drawn)	0	0	0	0	0	0
Oc1ccc(Br)cc1-c1ccn[nH]1	-	0	0	0	42	0
Cc1cc(C)n(-c2nc(Nc3ccccc3)nc(-n3nc(C)cc3C)n2)n1	0	0	0	0	0	0
C=CCc1c(NCCO)nc(C)[nH]c1=O	0	0	0	0	0	20
COc1ccc(N=C(C)C2=C(O)c3ccccc3C2=O)cc1	0	0	0	0	115	58
COc1ccccc1N=NNc1ccccc1OC	0	0	-	-	-	-
C(=N\N=C\c1ccccn1)/c1ccccn1	0	0	0	0	0	13
CN=c1scc(-c2ccc([N+](=O)[O-])cc2)n1/N=C/c1ccco1	0	0	0	0	91	27
CCCOC(=O)c1ccc(NC(=O)COC)cc1	0	0	0	0	50	0
S=C(Nc1ccc(Cl)c(Cl)c1)N1CCCC1	0	0	0	0	0	0
COC(=O)/C=C/c1cnc2ccccc2c1	0	0	0	0	118	36
CN(C)C(=O)c1cc(C(=O)c2ccc(F)cc2Cl)c[nH]1	0	0	0	0	73	50
COc1ccc(/C=C2/SC(=S)N(CCCC(=O)N3CCN(C)CC3)C2=O)cc1	0	0	0	?	35	12
Cc1c([N+](=O)[O-])cnc(Sc2ccccc2)c1[N+](=O)[O-]	?	0	-	-	-	-
CC[C@H](C)[C@H](NC(=O)[C@H](Cc1ccc(O)cc1)NC(=O)[C@@H](NC(=O)[C@H](CCCN=C(N)N)NC(=O)[C@@H](N)CC(=O)O)C(C)C)C(=O)N[C@@H](Cc1cnc[nH]1)C(=O)N1CCC[C@H]1C(=O)O	-	-	0	-	0	0
CC(C)N(Cc1ccccc1)C(=O)COC(=O)/C=C/c1cnc2ccccc2n1	0	0	0	0	0	21
SMILES	RE007 growth inh	TbPYK inhibitor	FBPA Giardia inh	LmPK inh	Shiga inhibitor	Cycloheximide cs
CCOC(CCNC(=O)c1cc(-c2cccs2)nc2ccccc12)OCC	0	0	0	0	0	0
Cc1csc(NC(=O)Nc2cccc(Cl)c2)n1	0	0	0	0	86	30
CC1CN(C(=O)CSc2nnc(-c3ccncc3)n2-c2ccccc2)CC(C)O1 (stereo not drawn)	0	0	0	0	0	0
Cc1ccc2c(=O)c(C(=O)NCc3cccs3)c[nH]c2c1	0	0	0	0	51	23
CCOC(=O)C1=C(N)OC2=C(C(=O)CC(C)(C)C2)C1c1ccc(CC)s1 (stereo not drawn)	0	0	0	0	0	0
COCC(=O)Nc1cc(C(=O)NCCc2ccccc2)ccc1Cl	0	0	0	0	74	86
COc1ccc(CNC(=O)Cc2cccs2)cc1	0	0	0	0	61	43
CN(C)c1ccc(/C=N/NC(=O)CNC(=O)/C=C/c2ccccc2)cc1	0	0	-	0	29.7	29.7
O=C(Nc1ccccc1OCc1cc(=O)n2ccccc2n1)c1ccccc1F	-	0	-	-	-	-
CC(/C=C/c1ccc2c(c1)OCO2)=N\NC(=O)C(O)c1ccccc1 (stereo not drawn)	0	0	0	0	0	0
CCC(c1nnnn1C1CCCC1)N1CCC(C(N)=O)CC1 (stereo not drawn)	0	0	0	0	0	0
CC(C)N1CC2=C(OC(N)=C(C#N)C2c2cccnc2)/C(=C/c2cccnc2)C1 (stereo not drawn)	0	0	?	0	0	0
CC(=O)Oc1oc(-c2ccccc2)nc1C=Nc1ccc(N(C)C)cc1	0	0	0	0	0	0
Cn1cnc(S(=O)(=O)N2CCC(C(=O)NCc3ccccc3)CC2)c1	-	0	-	-	-	-
Cn1c(=O)n(CCOc2ccc([N+](=O)[O-])cc2)c2ccccc21	0	0	0	0	67	26
CCCCCCCC/C=C/CCCCCCCC(=O)NCCOP(=O)(O)O	-	-	?	-	0	0
CCN(CC)S(=O)(=O)c1ccc(C)c(NC(=O)/C=C/c2cccs2)c1	-	0	0	0	0	0
CC1(C)CC(=O)C(N=Nc2ccc(Br)cc2)=C(O)C1	0	0	0	0	0	0
COc1ccc(-c2csc3nc(C)nc(N4CCN(c5ccc(C(C)=O)cc5)CC4)c23)cc1OC	0	0	0	0	65	31
CN(Cc1ccco1)S(=O)(=O)c1nnc(NC(=O)c2cccc(Cl)c2)s1	0	?	-	0	63.8	35.5
COc1ccc(CNC(=O)[C@@H](NC(=O)C2CCN(C(=O)[C@@H](N)CC(C)C)CC2)C(C)C)cc1	0	0	?	0	0	0
Clc1cccc(NCc2cn3cccnc3n2)c1	0	0	0	0	0	27.0
Cc1cc(NS(=O)(=O)c2ccc(NC(=O)Nc3ccc4c(c3)OCO4)cc2)no1	0	0	0	0	35	0
Cc1ccc(C)c(N2CCN(C(=O)CCc3c(C)nn(-c4ccc(N5CCCC5)nn4)c3C)CC2)c1	-	0	-	-	-	-
COCC(C)n1c(C)cc(C(=O)COC(=O)c2n[nH]c3ccccc23)c1C (stereo not drawn)	0	0	0	0	129	56
SMILES	RE007 growth inh	TbPYK inhibitor	FBPA Giardia inh	LmPK inh	Shiga inhibitor	Cycloheximide cs
CSc1ncc(C(=O)Nc2ccc(C(C)=O)cc2)c(-c2ccccc2)n1	0	0	0	0	51.4	40.6
COc1ccc(OC)c(-n2c(-c3ccc(C)cc3)n[nH]c2=S)c1	0	?	0	2.5µM	0	0
Cc1ccc(NC(=O)CCNS(=O)(=O)c2ccc3c(c2)CCCC(=O)N3)cc1	-	0	-	-	-	-
COc1ccc(OCC(=O)Nc2cc(S(=O)(=O)N3CCCC3)ccc2Cl)cc1	0	0	-	-	-	-
COc1ccc(/C(C)=N/Nc2nncc3ccccc23)cc1	0	0	0	0	63	27
CC(C(=O)N1CCCC1)N(C)CC(=O)Nc1cccc(F)c1 (stereo not drawn)	0	0	-	-	-	-
O=C(NCCSCc1ccco1)c1ccc(CN2CCOCC2)cc1	0	0	0	0	0	9.4
